An excerpt weighted towards active compounds, which were near 3.5% of everything screened.
TEAD-YAP inh = TEAD-YAP interaction inhibition; HEK-TIYL cells, TEAD-Gal4/YAP UAS-luciferase luminescence; inhibition, % at 9.12 µM; actives 1.4% (n = 640,000); AID 1259422; in the data active = inhibition above about 32%;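 note: 0% = median of test compound wells and 100% = reference inhibitor wells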
GPR151 ag = human GPR151 activation; PathHunter beta-arrestin GPR151 cells, luminescence; activation, % at 11.2 µM; AID 1508602; actives 1% (n = 650,000); in the data active = activation above about 4.9%;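 note: 0% = median of compound wells and 100% = cells with positive control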
MITF inh = blocks human microphthalmia-associated transcription factor; O75030; AlphaScreen MITF homodimerization, bead proximity signal; inhibition, % at 2.6 µM; actives 0.91% (n = 650,000); AID 1259374; in the data active = inhibition above about 50%;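 note: 0% = vehicle wells with protein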
FBW7 act = human FBW7 E3 ligase activation, primary screen. Q969H0. AlphaScreen FBW7–phospho-cyclin E peptide binding, activator screen. normalized activity (activation), % at 26.1 µM. actives 0.13% (n = 650,000); in the data active = normalized activity above about 1.9%;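 note: purified mutant Fbw7 with reduced substrate affinity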
GPR151 confirm = confirmation of human GPR151 activators | shares compounds with GPR151 ag | GPR151 PathHunter beta-arrestin cells, luminescence, 90 min; % of EA-reagent control over plate median | activation, % at 11.2 µM | 6,700 tested, under 10 active;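 active = mean percent activation across replicates above the confirmation screen cutoff of 4.91%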
GPR119 ag = activates human GPR119 in a GPR151 counter-screen; actives 0.3% (n = 6,700); shares compounds with GPR151 ag; GPR119 PathHunter beta-arrestin cells, luminescence, 90 min; 0 = compound-well median, 100 = enzyme-acceptor control; activation, % at 11.2 µM;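 active = mean percent activation in the counterscreen above 29.09%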;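 note: counterscreen on off-target GPR119 to flag nonselective hits from the GPR151 activator screen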
Target sequence (Q8TDV5 whole entry, looked up): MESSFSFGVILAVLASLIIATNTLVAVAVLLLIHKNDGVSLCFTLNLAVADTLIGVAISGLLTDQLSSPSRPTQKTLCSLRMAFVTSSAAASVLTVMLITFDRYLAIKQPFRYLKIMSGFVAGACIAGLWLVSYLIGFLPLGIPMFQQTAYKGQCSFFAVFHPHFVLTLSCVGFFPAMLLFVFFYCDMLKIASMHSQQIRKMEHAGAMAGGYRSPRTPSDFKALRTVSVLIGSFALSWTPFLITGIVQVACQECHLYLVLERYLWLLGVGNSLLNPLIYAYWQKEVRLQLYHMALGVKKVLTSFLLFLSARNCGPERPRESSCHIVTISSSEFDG
The depositor's hits bear a star; · = no result shown; ! = a repeat was not active.

SMILES	TEAD-YAP inh	GPR151 ag	MITF inh	FBW7 act	GPR151 confirm	GPR119 ag
C=CCNS(=O)(=O)c1cc(C(=O)Nc2cc(Cl)cc(Cl)c2)ccc1F	-16	-2	-9	0	·	·
CC(C)(C)c1ccc(OCC(O)CS(=O)Cc2ccccc2)cc1 (stereo not drawn)	0	5.4*	1	0	0	6
Cc1nnc(SCC(=O)Nc2nc(-c3ccc(Cl)cc3)ns2)s1	-9	5.2*	0	0	-1	-6
CC[C@@H](C(=O)C(C)[C@@H](O)[C@H](C)CCc1ccc(C)c(O)c1C(=O)O)C1OC(CC)(C2CC[C@](O)(CC)[C@H](C)O2)C[C@@H]1C (stereo partly drawn)	-11	13*!	6	1	3	51*
COC(=O)c1ccc(CN(c2ccccn2)S(=O)(=O)c2ccccc2)cc1	13	7.3*	28	0	0	4
CCN1CCN(S(=O)(=O)c2cc(C(=O)Nc3cccc(C)c3)ccc2F)CC1	-4	6.1*	9	0	-1	-7
Cc1cccc(N(CCCN2C(=O)c3cccc4cccc(c34)C2=O)C(=O)c2cccs2)c1	-2	5.7*	-7	0	2	12
CCOC(=O)C1=C(C)N(c2ccc(Br)cc2)C(=O)/C1=C\c1ccc(C(=O)O)cc1	-12	-1	-7	0	·	·
COc1ccc(NC(=O)N2CCCCCC2)cc1OC	-3	5.5*	15	0	-2	-18
CC12C=CC(C)(O1)C1C(=O)N(c3ccccc3)C(=O)C12 (stereo not drawn)	0	1	-7	0	·	·
CCOC(=O)n1nc(Cc2ccncc2)c2ccccc2c1=O	-1	5.2*	12	0	1	7
CCOC(=O)CSc1nc2ccc(NC(=O)CSCC(=O)Nc3ccccc3)cc2s1	2	4.9*	-2	0	0	6
Cc1nnc(SCc2ccc(F)cc2)[nH]c1=O	-4	11*	-4	0	-1	5
CCC[C@@H]1NC(=O)[C@@H]2C[C@H](NCc3ccccc3Cl)CN2C1=O	1	0	-21	0	·	·
CCCCCC1C/C(=N/OC(C)=O)C=C(C)C1C(=O)OC (stereo not drawn)	-3	7.3*	-6	0	1	10
Cc1ccc(-c2nc(CCNS(=O)(=O)c3ccccc3)cs2)cc1	-8	0	17	0	·	·
CCC(C)C(=O)N1CC(=O)N(c2ccc(OC)cc2)C(C)(C)C1 (stereo not drawn)	-6	0	-8	0	·	·
CN(C)S(=O)(=O)c1ccc(NC(=O)/C=C/c2ccco2)cc1	-23	8.3*	7	0	1	4
CCOC(=O)c1cccc(OCC(O)CN(C)Cc2ccc(C)o2)c1 (stereo not drawn)	-2	-1	43	0	·	·
O=C(NCc1nnc2n1CCN(C/C(Cl)=C/c1ccccc1)CC2)c1cccc(F)c1	2	9.2*	-4	0	1	14
Cc1ccc(F)c(CN2CCN3C(=O)[C@@H]4CCCN4C(=O)[C@H]3C2)c1	-1	-1	16	1	·	·
Cc1nc2c(C(=O)Nc3cc(Cl)ccc3C)snc2c(=O)[nH]1	-7	0	-5	0	·	·
Cc1ccccc1C(=O)NC(C)c1nnc2n1CCN(Cc1ccc(F)cc1)CC2 (stereo not drawn)	-1	6.5*	3	0	0	11
Cc1ccc(C(=O)COC(=O)C(C)N2C(=O)C3C4CCC(C4)C3C2=O)cc1 (stereo not drawn)	-16	5.4*	36	0	-1	-13
COc1ccc(OC)c(/C=C2/SC(=Nc3cccc(C)c3)NC2=O)c1	7	0	8	0	·	·
SMILES	TEAD-YAP inh	GPR151 ag	MITF inh	FBW7 act	GPR151 confirm	GPR119 ag
OCC1CCCN1c1nc(NCc2ccccc2)c2ncn(-c3ccsc3)c2n1 (stereo not drawn)	0	1	-1	0	·	·
COC(=O)c1cc(N=CC2=C(O)c3ccccc3C2=O)cc(C(=O)OC)c1	-9	0	-2	0	·	·
CC1=C(C(=O)Nc2ccc(C)cn2)C(c2cccs2)C2=C(CCCC2=O)N1 (stereo not drawn)	-11	-1	-20	0	·	·
CCOC(=O)c1nc(Nc2ccc(OCC)cc2)c2ccccc2n1	2	1	17	0	·	·
N#CC(C#N)=C(N)/C(C#N)=C/c1ccc(-c2ccccc2F)o1	-3	1	12	0	·	·
COc1ccc(-c2nc(Nc3ccc(N4CCOCC4)cc3)c3ncn(Cc4ccc(C(F)(F)F)cc4)c3n2)cc1	9	12*	-1	0	0	-7

High-throughput results from PubChem.
